Screening data from PubChem.
RORg inh – inhibitors of mouse ROR gamma transcriptional activity | P51450 | Drosophila S2 Gal4-RORgamma UAS-luciferase reporter, 20 h | Potency, µM (doses to about 53.6 µM), for inactives: at the top dose activity change, negative = inhibition, hits mostly inhibitors | 310,000 compounds, 5.4% hits | AID 2551; further: potency means the concentration at half of the fitted maximal effect; on the % scale 0 is the no-effect control and ±100 the full control effect; nearly all actives have a fitted effect of over 60% in size
Target sequence (P51450 whole entry, looked up, the tested form may be a part): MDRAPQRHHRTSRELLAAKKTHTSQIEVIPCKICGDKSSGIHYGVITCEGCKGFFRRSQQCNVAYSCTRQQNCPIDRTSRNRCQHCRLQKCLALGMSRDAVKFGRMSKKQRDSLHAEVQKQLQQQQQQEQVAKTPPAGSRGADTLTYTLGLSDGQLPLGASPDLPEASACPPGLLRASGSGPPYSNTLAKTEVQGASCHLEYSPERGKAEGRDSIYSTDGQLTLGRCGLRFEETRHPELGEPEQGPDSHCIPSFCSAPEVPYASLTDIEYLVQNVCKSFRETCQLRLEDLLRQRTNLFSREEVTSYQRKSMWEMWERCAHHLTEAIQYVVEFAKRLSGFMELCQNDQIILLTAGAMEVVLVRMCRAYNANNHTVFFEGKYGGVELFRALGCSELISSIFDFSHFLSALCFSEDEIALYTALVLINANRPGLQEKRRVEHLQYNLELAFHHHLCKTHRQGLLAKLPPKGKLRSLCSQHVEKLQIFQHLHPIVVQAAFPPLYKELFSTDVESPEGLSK
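Drosophila S2 cells stably expressing Gal4-DBD/mouse RORγ fusion under metallothionein promoter plus UAS-luciferase; compound 1 h, then 700 uM CuSO4 induction for 20 h at ambient temperature; inhibition read as reduced luminescence.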
MCF10A rereplic – DNA re-replication induction in MCF 10a cells; MCF 10A DNA re-replication, Hoechst nuclear intensity, 48 h; Potency, µM (titrated, usually from 46.1 µM), without a hit: at the highest dose activity, positive = re-replication, actives largely listed as activators; 350,000 compounds, 2.9% hits; AID 624296; further: potency means the concentration at half of the fitted maximal effect; % of control where 0% means no effect; nearly all actives have a fitted effect of over 50% in size
BCR signal inh – chronic active BCR signaling inhibition | ABC-DLBCL IkBa-CBG/CBR reporter, luminescence ratio, 4 h | AID 493014 | 340,000 compounds, 0.05% hits | Potency, µM (series often up to 46.1 µM), without a hit: at the top dose activity change, negative = inhibition, hits mostly inhibitors; active means well fitted inhibition curve with a large enough effect in the signal ratio, with a control signal flat, not every such curve was filed as active; inconclusive means small, poorly fitted or top-dose-only effect, or effect the other way, or a change in a side signal; the % refers to the signal ratio;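 further: potency means the concentration at half of the fitted maximal effect; plate controls were basal doxycycline-induced cells for no effect and cells given 10 µM MG132 for full effect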
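Compounds up to 46 uM were incubated four hours with TMD8 cells whose green CBG68 luciferase is fused to IkappaBalpha; red CBR luminescence normalised the signal, and concentration-effect curves were fitted to fusion, red and ratio data.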
SW480 rerep – inducers of DNA re-replication in SW480 colon cancer cells | SW480 DNA re-replication, Hoechst DNA content imaging, 48 h | Potency, µM (series often up to 46.1 µM), for inactives: at the highest dose re-replication activation, actives largely listed as activators | 340,000 compounds, 1.8% hits; further: potency means the concentration at half of the fitted maximal effect; % of control where 0% means no effect; nearly all actives have a fitted effect of over 55% in size
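Hoechst fluorescence of nuclei (405 nm excitation, 500-530 nm emission) measured by plate-scanning imager after 48 hr compound exposure at 37 C; re-replication scored as increased number of nuclei with elevated intensity.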
Giardia kill – kills Giardia lamblia. Giardia lamblia trophozoite viability. activity change, % at 7.66 µM, hits read low. 340,000 compounds, 0.15% hits. AID 540267; in the data active means activity change below about -80%; inconclusive means between about -30% and that limit;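 further: parasites exposed to compound for two days anaerobically before the ATP read; on the % scale 0 is the no-effect control and ±100 the full control effect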
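Giardia trophozoites, 100 cells per well, were exposed to compounds for 48 hrs at 37 deg C under anaerobic conditions; viability was then read as ATP content by bioluminescence after 15-30 min at room temperature.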
VP16 counter – inhibits Gal4-VP16 luciferase reporter, ROR gamma counter-screen | Drosophila S2 Gal4-VP16 UAS-luciferase, luminescence, 20 h | Potency, µM (doses to about 53.6 µM), for the others: at the top dose activity, negative = inhibition, usual class: inhibitors | 310,000 compounds, 3.5% hits | AID 2546;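 further: Gal4-VP16 expression switched on by copper sulfate through the metallothionein promoter; potency means the concentration at half of the fitted maximal effect; on the % scale 0 is the no-effect control and ±100 the full control effect; nearly all actives have a fitted effect of over 50% in size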
* hit, by the source's call; ? = inconclusive; . = not tested or not shown; ! = not active in a repeat; [ ] = dose if it differs, or a comment. An excerpt weighted towards active compounds, which were near 8.3% of everything screened. Unless noted, the call rests on the fitted dose curve; in most records, active means well fitted curve in the direction sought with a large enough effect; inconclusive means small, poorly fitted or top-dose-only effect, or another doubt; inactive means no such curve, though single readings can be large; an effect the other way counts as inactive or inconclusive.

SMILES	RORg inh	MCF10A rereplic	BCR signal inh	SW480 rerep	Giardia kill	VP16 counter
COc1cc(OC)c(-n2cc(-c3ccc(OC)c(OC)c3)[nH]c2=S)cc1Cl	7.94µM*	-2.3%	?	-2.8%	-3.2	15.8µM*
CC(C)C[C@H](NC(=O)c1nc[nH]c1C(=O)NC1CCN(C(=O)OC(C)(C)C)CC1)C(=O)OCc1ccccc1	-22.0%	?	?	10.0%	-4.3	?
O=C(O)c1ccc(NC(=S)NC2CCCCC2)cc1	-7.5%	-3.1%	?	.	6.4	-10.3%
Clc1cc(/C=N\NC2=NCCN2)cc(Cl)n1	.	-2.7%	.	-8.9%	-17.3	.
C=CCCC(=O)Nc1ccc(Br)cn1	5.6%	9.2µM*	1.8%	16.4µM*	4.5	-18.7%
Cc1sc(N)c(C(=O)c2ccccc2Cl)c1C	-22.6%	3.8%	-4.1%	0.1%	-18.5	-3.9%
Cn1c(-c2ccc(N)cc2)nc2ccccc21	-38.2%	1.4%	4.3%	-7.6%	7.0	-3.0%
Cc1cccc(NCc2n[nH]c(=S)n2-c2ccccc2)c1	10µM*	-12.9%	-0.4%	1.5%	-5.8	-18.0%
COc1cc(/C=C/[N+](=O)[O-])ccc1OCc1cccc(C(=O)O)c1	7.08µM*	10.3µM*	?	?	1.7	-21.4%[10 µM]
COc1cccc2c(=O)cc(C)n(CC(=O)Nc3cccc(C)c3)c12	?	16.2%	-0.4%	-25.8%	7.7	11.2µM*
COC(=O)CNC(=O)C1CC(=O)N(CCc2ccc(F)cc2)C1 (centres undefined)	3.0%	-5.0%	-2.1%	?	30.0	1.3%
CCCn1c(-c2ccc(F)cc2)n[nH]c1=S	?	3.7%	?	-0.3%	-1.2	1.3%
CCCCNc1c(-c2ccc(SC(C)CC)cc2)nc2cnccn12 (centres undefined)	.	4.61µM*	?	18.4µM*	22.8	.
CCCCC(CC(O)COCCC)c1n[nH]c(=S)n1-c1ccccc1 (centres undefined)	11.2µM*	-15.8%	-0.2%	-9.0%	5.6	?
CCOC(=O)CSc1nc2cc3c(cc2c(=O)n1CCCCCC(=O)NCc1ccc2c(c1)OCO2)OCO3	.	.	3.8%	.	.	.
Cc1ccccc1CSc1nccn1-c1ccccc1	2.51µM*	9.0%	15.7%	17.8%	-8.5	12.6µM*
Cc1ccc(NS(=O)(=O)N2CCOCC2)cc1Cl	0.355µM*	3.6%	?	10.2%	-10.3	29.9%
O=C(NC(=S)Nc1ccc(N2CCOCC2)c(Cl)c1)c1cccs1	?	18.9%	-6.4%	4.1%	13.0	14.1µM*
CC(=O)c1cccc(NC(=S)NC(=O)Cc2ccc(Cl)cc2)c1	10µM*	-2.0%	-15.4%	-3.2%	34.7	?
Cc1c(Cl)cccc1NC(=S)N1CCN(Cc2ccc3c(c2)OCO3)CC1	11.2µM*	1.4%	-0.1%	15.7%	-1.7	14.1µM*
Cc1cccc(Cc2cnc(NC(=O)C3=NCCN3)s2)c1	3.55µM*	15.7%	-5.3%	3.3%	1.6	7.94µM*
O=C(NCCCOc1cccc(CN2CCCCC2)c1)c1ccc(Cl)c(Cl)c1	1.3%	?	?	29.1µM*	11.8	-7.7%
O=C1/C(=C\c2ccc3c(c2)OCO3)CCC/C1=C/c1ccc2c(c1)OCO2	-27.7%	11.6µM*	-2.4%	-2.3%	-5.7	-7.7%
CCc1nnc(NS(=O)(=O)c2ccc(N/C=C/C(=O)c3ccc(C)cc3)cc2)s1	34.2%	18.4µM*	?	-12.4%	-4.6	0.9%
Cc1ccc(NC(=S)NC2CCCCC2)cc1S(=O)(=O)N(C)C	12.6µM*	0.2%	-6.7%	9.0%[1.84 µM]	0.0	?
SMILES	RORg inh	MCF10A rereplic	BCR signal inh	SW480 rerep	Giardia kill	VP16 counter
COc1ccc(/C=N/NC(=O)CSc2nnc(C)n2-c2ccccc2)c(OC)c1OC	43.4%	-0.7%	10.2%	13.4%	-3.3	0.3%
Cc1ccc(NCC(=O)NNC2=NCCC2)c(C)c1	8.91µM*	7.6%	2.6%	-11.0%	10.8	11.2µM*
Cc1c(OCC(=O)NCc2cccnc2)ccc2c3c(c(=O)oc12)CCCC3	-9.3%	?	-1.3%	?	-7.2	-19.8%
CCOC(=O)N1CCN(C(=O)COC(=O)CSc2ccc([N+](=O)[O-])cc2)CC1	.	-1.8%	-0.1%	-2.2%	6.5	.
Cc1coc2cc3oc(=O)c(CCC(=O)N4C[C@H]5C[C@@H](C4)c4cccc(=O)n4C5)c(C)c3cc12	-24.1%	-13.3%	16.1%	-6.0%	14.2	0.0%
FC(F)(F)c1cccc(-n2cc(-c3ccccc3)[nH]c2=S)c1	2.82µM*	17.4%	?	-6.9%	7.5	?
CC(=O)Nc1ccc(NS(=O)(=O)c2ccc(-c3cnc(C4CC4)o3)cc2)cc1	20.6%	5.6%	-0.4%	3.7%	3.4	-11.2%
CC(CNC(=O)CN(C)CC(=O)Nc1ccccc1Br)c1ccccc1 (centres undefined)	.	3.1%	-7.8%	-1.3%	13.8	.
Cc1ccc(N2CN(Cc3ccco3)CNC2=S)cc1	11.2µM*	2.9%	2.1%	2.5%	-10.7	?
C/C(=N\NC(=O)c1c(C)nc2ccccn12)c1ccc(C(C)(C)C)cc1	?	18.4µM*	3.2%	?	8.3	-13.6%
COCCCNC(=S)N/N=C/c1ccc(O)cc1O	-36.6%	-0.9%	?	?	-4.1	-25.6%
COc1cccc(N=NC2C(=O)N(C(N)=S)N=C2C)c1 (centres undefined)	.	?	.	?	20.2	.
Cc1ccc(NC(=O)c2cccc(NC(=O)/C=C/c3ccco3)c2)cc1C	32.4%	?	?	3.8%	-8.7	-21.8%
c1ccc2c(-c3csc(-c4ccncc4)n3)c[nH]c2c1	-23.6%	?	?	20.6µM*	-23.9	?
O=C1CC(c2ccc3c(c2)OCCO3)Oc2ccc([N+](=O)[O-])cc21 (centres undefined)	11.2µM*	16.4µM*	?	-4.2%	?	12.6µM*
O=C(Nc1ccccc1N1CCOCC1)c1cccs1	38.6%	2.5%	9.2%	-14.3%	1.0	-11.6%
NNc1nc(-c2ccccc2)cc(-c2ccccc2O)n1	7.08µM*	?	?	?	4.1	12.6µM*
O=C1N=C(N2CCOCC2)S/C1=C\c1cccs1	3.0%	0.7%	-13.7%	-8.0%	-20.1	-14.8%
